# Laboratory results as given in PubChem BioAssay (NCI).
# About 83,000 compounds went through this panel and 20% of them were active in at least one assay; those are over-represented in the sample as a whole.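 Results are percent growth after 48 hours of single-concentration exposure. 100 means growth as in untreated cells, lower positive values show inhibition; negative values down to -100 show cell death.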 Activity calls are given as the source filed them. How the source made its calls: active means growth percent below 10; inactive means the rest.
# System: SK-OV-3 ovarian
# Test: NCI-60 one-dose screen, 48 h (100 = growth as untreated, 0 = no growth, -100 = all killed)
# Details: 10 µM unless noted
row,SMILES,growth
1,C#C[C@]1(O)CC[C@H]2[C@@H]3CC=C4c5sc(-c6cccc(Br)c6)nc5CC[C@]4(C)[C@H]3CC[C@@]21C,95.9% (inactive)
2,NS(=O)(=O)c1ccc(CCn2c(SCC(=O)N/N=C/c3cc4ccccc4[nH]3)nc3ccccc3c2=O)cc1,95.4% (inactive)
3,CC(C)CC(=O)C(CCc1ccccn1)C(C)C (stereo not drawn),120% (inactive)
4,Cc1cc(C#Cc2ccc(C(C)(C)C)cc2)ccc1-n1c(/C=C/c2c(Cl)cccc2Cl)nc2ccccc2c1=O,106% (inactive)
5,CCOCCNc1ccc(S(=O)(=O)c2ccc(N)cc2)cc1N,105% (inactive)
6,CC(=O)O[C@@H]1CC2C(C)(C)CCCC2(C)C2=C1C(=O)C(C(C)C)=CC2=O (stereo partly drawn),17.2% (inactive)
7,CCN(CC)CCCC(C)Nc1c(-c2ccccc2)cnc2cc(Cl)ccc12 (stereo not drawn),89.7% (inactive)
8,COc1ccc(CNc2c3ccccc3nc3ccccc23)cc1F,48.1% (inactive)
9,Clc1ccc(-c2cnc3c(-c4ccnc(N5CCNCC5)c4)cnn3c2)cc1,85.2% (inactive)
10,CN(C)N1C(=O)c2c(Cl)c(Cl)c(Cl)c(Cl)c2C1=O,106% (inactive)
11,O=C(Nc1ccc(Cl)cc1)c1cc(-c2ccc(Cl)cc2)c2sc(=O)[nH]c2n1,-24.3% (active)
12,O=C1/C(=C/N2N=C(c3ccc(Cl)cc3)CC2c2ccccc2O)SC(=S)N1c1cccc(C(F)(F)F)c1 (stereo not drawn),74% (inactive)
13,N/C(=N\OC(=O)c1ccccc1)C(C(=O)NOC(=O)c1ccccc1)C1CCCCC1 (stereo not drawn),108% (inactive)
14,CC(C)c1ccc2c(c1)CCC1C2CCCC1(C)NCc1ccccc1 (stereo not drawn),86.4% (inactive)
15,Cc1ccncc1NC=O,110% (inactive)
16,COc1cc(C2CC(c3ccccc3)=NN2C=O)ccc1Oc1ccnc2cc(Cl)ccc12 (stereo not drawn),86.6% (inactive)
17,CO[C@H](C(=O)[C@@H](O)[C@@H](C)O)[C@@H]1Cc2cc3cc(O[C@H]4C[C@@H](O[C@H]5C[C@@H](O)[C@H](O)C(C)O5)[C@H](O)C(C)O4)c(C)c(O)c3c(O)c2C(=O)[C@H]1O[C@H]1C[C@@H](O[C@H]2C[C@@H](O[C@H]3C[C@](C)(O)C(=O)C(C)O3)[C@@H](O)C(C)O2)[C@H](O)C(C)O1 (stereo partly drawn),9.52% (active)
18,CC(=O)NC1C(O[C@H]2C[C@H]3[C@@H]4CC=C5C[C@@H](O)CC[C@]5(C)[C@H]4CC[C@]3(C)[C@H]2[C@H](C)C(=O)CCC(C)C)OCC(O)C1O (stereo partly drawn),37.9% (inactive)
19,O=C(CCl)Nc1ccc2c(c1)C(=O)c1ccccc1C2=O,54.5% (inactive)
20,Cc1csc(N/N=C/c2ccncc2)n1,101% (inactive)
21,COc1ccc(-c2cnc(-c3ccncc3-c3cccc(OC)c3)o2)cc1,-5.44% (active)
22,C#Cc1cccc(Nc2nc3cc([N+](=O)[O-])ccc3nc2Nc2ccc(O)cc2)c1,39% (inactive)

# System: IGROV1 ovarian
# Test: as above
# Details: 10 µM unless noted
row,SMILES,growth
1,CC1OC(n2c3ccccc3c3c4c(c5c6ccccc6[nH]c5c32)C(=O)N(CCN[C@H]2CCC[C@@H]2N)C4=O)CC(O)C1O (stereo partly drawn),36.4% (inactive)
2,Oc1ccc(-c2nnc3c4[nH]ccc4ncn23)cc1,84% (inactive)
3,Nc1c(Br)cc2c(c1Br)Cc1cc(Cl)ccc1-2,84.3% (inactive)
4,C#C[C@]1(O)CC[C@H]2[C@@H]3CC=C4c5sc(-c6cccc(Br)c6)nc5CC[C@]4(C)[C@H]3CC[C@@]21C,102% (inactive)
5,O=C1NN(C(=O)c2ccccc2)C(c2ccc(Cl)c(Cl)c2)=C/C1=C\c1ccccc1[N+](=O)[O-],19.3% [6.75 µM] (inactive)
6,NS(=O)(=O)c1ccc(CCn2c(SCC(=O)N/N=C/c3cc4ccccc4[nH]3)nc3ccccc3c2=O)cc1,65.4% (inactive)
7,CC(C)CC(=O)C(CCc1ccccn1)C(C)C (stereo not drawn),114% (inactive)
8,Cc1cc(C#Cc2ccc(C(C)(C)C)cc2)ccc1-n1c(/C=C/c2c(Cl)cccc2Cl)nc2ccccc2c1=O,103% (inactive)
9,CCOC(=O)c1ccc(NC(=O)CSC(N)=O)cc1,92% (inactive)
10,CCOCCNc1ccc(S(=O)(=O)c2ccc(N)cc2)cc1N,114% (inactive)
11,CC(=O)O[C@@H]1CC2C(C)(C)CCCC2(C)C2=C1C(=O)C(C(C)C)=CC2=O (stereo partly drawn),7.5% (active)
12,CCN(CC)CCCC(C)Nc1c(-c2ccccc2)cnc2cc(Cl)ccc12 (stereo not drawn),36.5% (inactive)
13,COc1ccc(CNc2c3ccccc3nc3ccccc23)cc1F,15.8% (inactive)
14,O=C(Nc1ccc(Cl)cc1)c1cc(-c2ccc(Cl)cc2)c2sc(=O)[nH]c2n1,28.1% (inactive)
15,COc1cnc2c(c1)C(=O)c1c-2n(CCCN2CCNCC2)c(=O)c2cc(Cl)ccc12,51.4% (inactive)
16,Nc1c(C(=O)C[C@@H](N)CO)ccc2c1C(=O)CCO2,51.4% (inactive)
17,C=C1C(=O)O[C@H]2[C@H]1CC/C(COC(=O)NCc1ccc(Cn3c(=O)sn(CCCl)c3=O)cc1)=C\CC[C@@]1(C)O[C@@H]21,47.7% (inactive)
18,O=C1/C(=C/N2N=C(c3ccc(Cl)cc3)CC2c2ccccc2O)SC(=S)N1c1cccc(C(F)(F)F)c1 (stereo not drawn),43.7% (inactive)

row,SMILES,growth
1,COc1cnc2c(c1)C(=O)c1c-2n(CCCN2CCN(C)CC2)c(=O)c2cc(Cl)ccc12,58.9% (inactive)
2,C[C@H](NC(=O)c1snnc1C1CC1)c1c(F)cccc1Cl,113% (inactive)
3,CC(C)(C)c1ccc(OC(=O)Nc2ccccc2)cc1,107% (inactive)
4,N/C(=N\OC(=O)c1ccccc1)C(C(=O)NOC(=O)c1ccccc1)C1CCCCC1 (stereo not drawn),-56.2% (active)
5,CC(C)c1ccc2c(c1)CCC1C2CCCC1(C)NCc1ccccc1 (stereo not drawn),84.2% (inactive)
6,Cc1ccncc1NC=O,114% (inactive)
7,Nc1c(N)c2ccccc2c2ccccc12,117% (inactive)
8,O=C1/C(=C/c2cc(F)cc(F)c2)Cc2cc(F)cc(F)c21,93.2% (inactive)
9,CNC(=O)c1c(NC(=O)c2ccc(C(C)C)cc2)sc2c1CCC(=O)C2,-52.7% (active)
10,COc1cc(C2CC(c3ccccc3)=NN2C=O)ccc1Oc1ccnc2cc(Cl)ccc12 (stereo not drawn),80.1% (inactive)
11,CO[C@H](C(=O)[C@@H](O)[C@@H](C)O)[C@@H]1Cc2cc3cc(O[C@H]4C[C@@H](O[C@H]5C[C@@H](O)[C@H](O)C(C)O5)[C@H](O)C(C)O4)c(C)c(O)c3c(O)c2C(=O)[C@H]1O[C@H]1C[C@@H](O[C@H]2C[C@@H](O[C@H]3C[C@](C)(O)C(=O)C(C)O3)[C@@H](O)C(C)O2)[C@H](O)C(C)O1 (stereo partly drawn),12.2% (inactive)
12,COc1cc(-c2nc(-c3ccc(-c4nc5ccc(F)cc5[nH]4)cc3)no2)cc(OC)c1OC,47.3% (inactive)
13,CC(=O)NC1C(O[C@H]2C[C@H]3[C@@H]4CC=C5C[C@@H](O)CC[C@]5(C)[C@H]4CC[C@]3(C)[C@H]2[C@H](C)C(=O)CCC(C)C)OCC(O)C1O (stereo partly drawn),72% (inactive)
14,O=C(CCl)Nc1ccc2c(c1)C(=O)c1ccccc1C2=O,-15.6% (active)
15,Cc1csc(N/N=C/c2ccncc2)n1,105% (inactive)
16,COc1ccc(-c2cnc(-c3ccncc3-c3cccc(OC)c3)o2)cc1,37.1% (inactive)
17,C#Cc1cccc(Nc2nc3cc([N+](=O)[O-])ccc3nc2Nc2ccc(O)cc2)c1,27.2% (inactive)
18,COc1cccc(-c2nc3sccn3c2-c2ccnc(NCCN3CCCN(C)S3(=O)=O)n2)c1,72.7% (inactive)
